Molecules are shown by their SMILES. Results filed as inconclusive are left out. A call without a number means that no potency is given here. Active and inactive are the calls of the source. The call rests on the fitted dose curve; in most records, active means well fitted cell-killing curve with a large enough effect; inconclusive means small, poorly fitted or top-dose-only effect, or effect the other way; inactive means no such curve, though single readings can be large or run the other way.
Potency means the concentration at half of the fitted maximal effect.

A short description of this experiment: Quantitative High-Throughput drug screen in 47 multiple myeloma cell lines against the NCATS MIPE library collection: PCM6_Riken cell viability assay (AID 1919870). Further: nearly all actives have a fitted effect of over 30% in size. Conditions: CellTiter-Glo ATP, 48 h; series mostly up to 45.8 µM. The method, boiled down: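 Inhibition of viability over 48 h was scored by ATP content (CellTiter-Glo) in 500-cell wells. Zero and full viability were defined by media-only and DMSO-only wells.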
(Cellular ATP, detected with luciferase, serves as a proxy for viable cell number.)
With `CCN(CC)C(=O)c1ccc(C2=CC3(CCNCC3)Oc3cccc(O)c32)cc1`, the Potency result is “inactive”.
For `CC(=O)Nc1ccc(OC[C@](C)(O)C(=O)Nc2ccc([N+](=O)[O-])c(C(F)(F)F)c2)cc1`, the Potency entry was “inactive”.
To `C[C@]12CC[C@H]3[C@@H](CCC4=CC(=O)CC[C@@]43C)[C@H]1CC[C@H]2O` belongs “inactive”; to `C#C[C@]1(O)C=C[C@@H]2[C@@H]3CCC4=CC(=O)CC[C@@H]4[C@H]3CC[C@@]21CC`, “inactive”; to `O=c1cccc2n1CC1CNC[C@H]2C1`, 20.9 µM (active).
Turning to `CC(=Cc1csc(C)n1)[C@@H]1C[C@H]2O[C@]2(C)CCC[C@H](C)[C@@H](O)[C@@H](C)C(=O)C(C)(C)[C@@H](O)CC(=O)O1`, the Potency entry is “inactive”.
To `C[C@]12CC[C@@H]3[C@@H](CCC4=CC(=O)CC[C@@H]43)[C@@H]1CC[C@@H]2OC(=O)CCc1ccccc1` belongs “inactive”; to `CCC(=O)OC1CCC2C3CCC4=CC(=O)CC[C@@]4(C)C3CC[C@]12C` (some centres not stated), “inactive”; to `CC(=Cc1csc(C)n1)[C@@H]1C[C@H]2O[C@@H]2CCC[C@H](C)[C@@H](O)[C@@H](C)C(=O)C(C)(C)[C@@H](O)CC(=O)O1`, “inactive”.
In the case of `CC[C@@H](C(N)=O)N1CCCC1=O` it was “inactive”.
To `COC1=CC(C)=C[C@@H](C)[C@@H](O)[C@@H](C)CC(C)=CC=C[C@H](OC)[C@H]([C@@H](C)[C@@H](O)[C@H](C)[C@@]2(O)C[C@@H](O)[C@H](C)[C@@H](C(C)C)O2)OC1=O` belongs 9.35 µM (active).
For the molecule `CCCC[N+]1(C)[C@H]2CC(OC(=O)[C@H](CO)c3ccccc3)C[C@H]1[C@H]1O[C@H]12` (some centres not stated), the Potency entry is “inactive”.

The record behind these values is PubChem BioAssay (NCATS).
